Test results from ChEMBL document CHEMBL1961873, “Compounds: GSK PKIS; Assays: Nanosyn kinase panel” (2012).

Tests used:
[1] = target: T1, 3-phosphoinositide-dependent protein kinase 1 (Homo sapiens) (UniProt O15530); conditions: at 0.1 µM;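 note: values are mean inhibition of PDK1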
T1 sequence (whole entry): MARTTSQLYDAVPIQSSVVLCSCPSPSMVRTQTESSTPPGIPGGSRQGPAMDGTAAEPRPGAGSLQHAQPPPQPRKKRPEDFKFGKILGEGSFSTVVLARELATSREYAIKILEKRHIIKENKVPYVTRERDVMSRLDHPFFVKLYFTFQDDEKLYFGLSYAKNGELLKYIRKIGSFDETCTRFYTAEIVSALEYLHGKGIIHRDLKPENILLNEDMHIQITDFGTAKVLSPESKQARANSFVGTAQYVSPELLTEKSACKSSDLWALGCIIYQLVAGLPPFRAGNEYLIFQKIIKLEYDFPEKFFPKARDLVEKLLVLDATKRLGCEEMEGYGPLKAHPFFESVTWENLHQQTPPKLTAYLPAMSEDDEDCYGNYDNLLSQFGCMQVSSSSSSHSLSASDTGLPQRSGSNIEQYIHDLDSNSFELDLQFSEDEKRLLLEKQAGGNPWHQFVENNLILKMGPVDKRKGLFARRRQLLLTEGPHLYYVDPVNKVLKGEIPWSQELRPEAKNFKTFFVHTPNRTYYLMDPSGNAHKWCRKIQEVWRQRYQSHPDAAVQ

[2] = target: cAMP-dependent protein kinase catalytic subunit alpha (Homo sapiens) (UniProt P17612); conditions: at 0.1 µM
[3] = target: cAMP-dependent protein kinase catalytic subunit alpha (Homo sapiens) (UniProt P17612); conditions: at 1 µM
[4] = target: Protein kinase C alpha type (Homo sapiens) (UniProt P17252); conditions: at 0.1 µM
[5] = target: Protein kinase C alpha type (Homo sapiens) (UniProt P17252); conditions: at 1 µM
[6] = target: Protein kinase C beta type (Homo sapiens) (UniProt P05771); conditions: at 0.1 µM
Sequence of Protein kinase C beta type (Homo sapiens) (P05771 2-671 limits assumed): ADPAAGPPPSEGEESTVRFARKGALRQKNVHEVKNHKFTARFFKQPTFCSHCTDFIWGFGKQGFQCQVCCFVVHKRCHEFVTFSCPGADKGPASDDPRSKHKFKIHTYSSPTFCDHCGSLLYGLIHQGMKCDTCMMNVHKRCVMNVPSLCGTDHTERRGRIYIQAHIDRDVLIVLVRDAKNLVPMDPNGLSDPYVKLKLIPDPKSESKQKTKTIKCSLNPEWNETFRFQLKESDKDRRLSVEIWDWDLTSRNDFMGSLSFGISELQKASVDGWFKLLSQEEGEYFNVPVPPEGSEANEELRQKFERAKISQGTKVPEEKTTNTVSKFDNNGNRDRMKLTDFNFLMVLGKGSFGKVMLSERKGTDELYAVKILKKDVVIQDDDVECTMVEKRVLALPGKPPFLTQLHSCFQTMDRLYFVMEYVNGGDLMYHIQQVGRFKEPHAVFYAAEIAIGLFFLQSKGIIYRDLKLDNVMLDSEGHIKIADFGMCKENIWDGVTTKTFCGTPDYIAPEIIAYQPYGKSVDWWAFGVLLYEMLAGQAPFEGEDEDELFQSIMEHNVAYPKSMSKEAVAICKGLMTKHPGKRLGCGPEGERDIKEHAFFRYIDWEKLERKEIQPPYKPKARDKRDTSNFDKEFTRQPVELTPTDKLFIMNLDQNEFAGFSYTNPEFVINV

[7] = target: Protein kinase C beta type (Homo sapiens) (UniProt P05771); conditions: at 1 µM
[8] = target: Protein kinase C eta type (Homo sapiens) (UniProt P24723); conditions: at 0.1 µM
Sequence of Protein kinase C eta type (Homo sapiens) (P24723 whole entry): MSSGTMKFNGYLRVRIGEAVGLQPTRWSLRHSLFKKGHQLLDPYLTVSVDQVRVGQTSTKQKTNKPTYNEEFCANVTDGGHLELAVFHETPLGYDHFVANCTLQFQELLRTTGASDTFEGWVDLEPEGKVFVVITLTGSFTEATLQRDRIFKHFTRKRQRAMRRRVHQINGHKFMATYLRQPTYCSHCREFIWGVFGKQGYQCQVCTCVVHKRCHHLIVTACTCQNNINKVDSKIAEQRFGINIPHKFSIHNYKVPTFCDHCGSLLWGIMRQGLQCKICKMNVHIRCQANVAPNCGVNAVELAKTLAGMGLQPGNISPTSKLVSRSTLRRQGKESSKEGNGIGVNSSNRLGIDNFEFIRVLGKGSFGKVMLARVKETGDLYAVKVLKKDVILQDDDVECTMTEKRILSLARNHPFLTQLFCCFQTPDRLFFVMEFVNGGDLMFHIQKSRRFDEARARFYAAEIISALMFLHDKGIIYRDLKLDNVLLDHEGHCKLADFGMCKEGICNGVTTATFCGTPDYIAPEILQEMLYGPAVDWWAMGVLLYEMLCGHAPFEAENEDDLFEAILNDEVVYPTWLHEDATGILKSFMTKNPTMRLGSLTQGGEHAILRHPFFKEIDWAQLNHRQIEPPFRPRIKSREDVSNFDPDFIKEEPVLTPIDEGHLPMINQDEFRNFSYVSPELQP

[9] = target: Protein kinase C eta type (Homo sapiens) (UniProt P24723); conditions: at 1 µM
[10] = target: Protein kinase C gamma type (Homo sapiens) (UniProt P05129); conditions: at 0.1 µM
[11] = target: Protein kinase C gamma type (Homo sapiens) (UniProt P05129); conditions: at 1 µM
[12] = target: T2, Protein kinase C iota type (Homo sapiens) (UniProt P41743); conditions: at 0.1 µM
T2 sequence (whole entry): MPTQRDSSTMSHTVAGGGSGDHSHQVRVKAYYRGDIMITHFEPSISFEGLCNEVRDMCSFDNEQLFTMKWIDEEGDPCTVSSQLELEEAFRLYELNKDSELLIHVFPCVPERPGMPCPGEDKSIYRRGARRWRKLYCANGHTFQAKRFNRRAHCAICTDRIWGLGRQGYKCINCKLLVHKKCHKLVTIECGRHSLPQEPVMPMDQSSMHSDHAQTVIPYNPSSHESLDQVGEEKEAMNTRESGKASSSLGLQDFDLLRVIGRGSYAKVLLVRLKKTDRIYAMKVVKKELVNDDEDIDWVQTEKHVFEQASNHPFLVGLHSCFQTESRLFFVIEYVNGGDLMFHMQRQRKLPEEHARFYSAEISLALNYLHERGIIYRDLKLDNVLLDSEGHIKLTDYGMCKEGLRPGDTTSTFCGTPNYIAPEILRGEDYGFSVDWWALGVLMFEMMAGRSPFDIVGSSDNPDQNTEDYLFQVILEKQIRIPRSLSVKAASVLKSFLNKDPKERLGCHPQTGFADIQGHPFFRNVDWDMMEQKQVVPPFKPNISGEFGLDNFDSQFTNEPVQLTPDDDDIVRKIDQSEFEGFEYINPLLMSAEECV

[13] = target: T2, Protein kinase C iota type (Homo sapiens); conditions: at 1 µM
[14] = target: Protein kinase C theta type (Homo sapiens) (UniProt Q04759); conditions: at 0.1 µM
Sequence of Protein kinase C theta type (Homo sapiens) (Q04759 whole entry, looked up): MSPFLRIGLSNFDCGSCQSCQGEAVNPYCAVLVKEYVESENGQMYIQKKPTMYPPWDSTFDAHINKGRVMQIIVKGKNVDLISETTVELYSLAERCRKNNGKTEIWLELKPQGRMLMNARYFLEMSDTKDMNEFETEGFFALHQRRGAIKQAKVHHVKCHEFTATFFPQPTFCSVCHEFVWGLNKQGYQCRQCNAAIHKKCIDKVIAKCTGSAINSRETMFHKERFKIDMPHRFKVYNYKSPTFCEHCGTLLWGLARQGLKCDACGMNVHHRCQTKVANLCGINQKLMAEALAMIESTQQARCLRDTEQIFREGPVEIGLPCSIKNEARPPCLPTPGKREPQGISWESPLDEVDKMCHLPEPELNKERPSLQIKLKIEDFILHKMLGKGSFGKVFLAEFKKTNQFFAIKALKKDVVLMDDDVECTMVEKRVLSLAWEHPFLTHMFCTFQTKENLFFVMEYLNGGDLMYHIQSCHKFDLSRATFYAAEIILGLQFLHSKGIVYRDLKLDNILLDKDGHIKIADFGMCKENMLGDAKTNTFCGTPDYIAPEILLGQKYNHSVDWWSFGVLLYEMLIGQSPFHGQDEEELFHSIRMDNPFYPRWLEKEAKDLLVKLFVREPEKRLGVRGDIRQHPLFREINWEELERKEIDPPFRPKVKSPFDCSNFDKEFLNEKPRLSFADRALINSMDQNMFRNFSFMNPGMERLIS

[15] = target: Protein kinase C theta type (Homo sapiens) (UniProt Q04759); conditions: at 1 µM
[16] = target: Protein kinase C beta type (Homo sapiens) (UniProt P05771); conditions: at 0.1 µM; remark: listed apart in the source
[17] = target: Protein kinase C beta type (Homo sapiens) (UniProt P05771); conditions: at 1 µM; remark: listed apart in the source
[18] = target: T3, Serine/threonine-protein kinase D1 (Homo sapiens) (UniProt Q15139); conditions: at 0.1 µM
T3 sequence (whole entry): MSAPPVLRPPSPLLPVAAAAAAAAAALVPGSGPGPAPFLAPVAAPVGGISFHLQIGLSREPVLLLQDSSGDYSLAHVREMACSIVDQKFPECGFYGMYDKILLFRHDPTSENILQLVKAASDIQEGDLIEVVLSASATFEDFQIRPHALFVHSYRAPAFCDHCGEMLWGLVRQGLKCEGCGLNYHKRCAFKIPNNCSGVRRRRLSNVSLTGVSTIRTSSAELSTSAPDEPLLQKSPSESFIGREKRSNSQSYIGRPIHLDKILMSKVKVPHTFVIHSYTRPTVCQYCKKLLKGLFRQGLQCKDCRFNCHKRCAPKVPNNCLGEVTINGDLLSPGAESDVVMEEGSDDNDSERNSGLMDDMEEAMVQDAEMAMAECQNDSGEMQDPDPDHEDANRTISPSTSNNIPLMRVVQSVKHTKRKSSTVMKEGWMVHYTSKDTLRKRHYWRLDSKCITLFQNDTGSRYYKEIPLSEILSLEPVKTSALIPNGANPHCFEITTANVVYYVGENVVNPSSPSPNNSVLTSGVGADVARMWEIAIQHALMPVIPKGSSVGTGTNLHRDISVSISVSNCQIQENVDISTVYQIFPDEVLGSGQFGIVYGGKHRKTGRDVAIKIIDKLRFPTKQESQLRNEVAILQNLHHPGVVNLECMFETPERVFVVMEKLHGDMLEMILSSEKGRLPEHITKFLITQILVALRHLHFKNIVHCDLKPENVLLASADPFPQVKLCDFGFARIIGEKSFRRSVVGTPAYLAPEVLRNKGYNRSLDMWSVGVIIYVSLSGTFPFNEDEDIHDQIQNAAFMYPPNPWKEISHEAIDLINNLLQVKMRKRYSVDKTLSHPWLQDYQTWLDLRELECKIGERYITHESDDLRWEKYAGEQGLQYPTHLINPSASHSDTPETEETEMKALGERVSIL

[19] = target: T3, Serine/threonine-protein kinase D1 (Homo sapiens); conditions: at 1 µM
[20] = target: T4, Serine/threonine-protein kinase D2 (Homo sapiens) (UniProt Q9BZL6); conditions: at 0.1 µM;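 note: reported percent inhibition values are means, part of the GSK PKIS kinase panel screen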
T4 sequence (whole entry): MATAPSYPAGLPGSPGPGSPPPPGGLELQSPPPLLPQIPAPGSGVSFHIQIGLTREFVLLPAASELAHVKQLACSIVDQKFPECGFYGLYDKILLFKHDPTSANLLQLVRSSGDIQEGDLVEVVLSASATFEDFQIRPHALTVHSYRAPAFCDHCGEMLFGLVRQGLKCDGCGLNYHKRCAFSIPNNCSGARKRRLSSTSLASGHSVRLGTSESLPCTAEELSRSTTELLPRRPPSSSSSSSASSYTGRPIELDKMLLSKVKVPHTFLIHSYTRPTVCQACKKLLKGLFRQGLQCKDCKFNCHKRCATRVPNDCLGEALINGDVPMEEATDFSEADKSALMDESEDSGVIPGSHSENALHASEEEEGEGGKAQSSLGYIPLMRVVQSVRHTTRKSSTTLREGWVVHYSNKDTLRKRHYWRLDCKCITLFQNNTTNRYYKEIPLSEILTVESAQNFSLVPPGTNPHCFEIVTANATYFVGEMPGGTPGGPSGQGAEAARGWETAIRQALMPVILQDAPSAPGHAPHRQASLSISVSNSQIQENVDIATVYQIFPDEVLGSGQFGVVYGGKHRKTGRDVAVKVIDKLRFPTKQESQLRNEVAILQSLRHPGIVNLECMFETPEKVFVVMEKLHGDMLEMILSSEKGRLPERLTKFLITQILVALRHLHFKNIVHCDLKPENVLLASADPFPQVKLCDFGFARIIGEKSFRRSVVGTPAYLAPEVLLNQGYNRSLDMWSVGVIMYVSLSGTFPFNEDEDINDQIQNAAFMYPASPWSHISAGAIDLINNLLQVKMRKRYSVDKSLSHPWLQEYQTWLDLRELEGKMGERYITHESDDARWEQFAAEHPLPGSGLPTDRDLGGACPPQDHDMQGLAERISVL

Row | SMILES | inhibition [1] | inhibition [2] | inhibition [3] | inhibition [4] | inhibition [5] | inhibition [6] | inhibition [7] | inhibition [8] | inhibition [9] | inhibition [10] | inhibition [11] | inhibition [12] | inhibition [13] | inhibition [14] | inhibition [15] | inhibition [16] | inhibition [17] | inhibition [18] | inhibition [19] | inhibition [20]
1 | CC(C)c1ccc2c(c1)NC(=O)/C2=N/Nc1ccc(S(N)(=O)=O)cc1 | 0.82% | 1.46% | 0.47% | -0.57% | 0.11% | -0.04% | -5.38% | 2.07% | -1.13% | -0.1% | -0.76% | -1.39% | -2.44% | -0.41% | -0.44% | -0.24% | 0.73% | 0.07% | 0.8% | -0.15%
2 | Cc1ccc2c(-c3ccnc(Nc4cccc(C(F)(F)F)c4)n3)c(-c3ccccc3)nn2n1 | 0.65% | 2.43% | 4.26% | 1.57% | 10.6% | 0.54% | 3.6% | 5.12% | 4.11% | -1.08% | 5.36% | 1.34% | 1.37% | 2.13% | 3.7% | 1.37% | 5% | 7.68% | 39.8% | 12.8%
3 | Nc1nccc(C#Cc2cncnc2Nc2ccc(OCc3cccc(F)c3)c(Cl)c2)n1 | 2.4% | 1.49% | 2.74% | 1.36% | 1.81% | 2.69% | 2.19% | 2.81% | -0.12% | 5% | 4.21% | 1.86% | 3.2% | 2.44% | 1.22% | 0.73% | 1.49% | 3.68% | 6.75% | 4.56%
4 | COc1cc2ncn(-c3cc(OCc4ccccc4S(C)(=O)=O)c(C#N)s3)c2cc1OC | 5.59% | 2.29% | 3.77% | 1.33% | 2.72% | 2.71% | 5.16% | 0.91% | -1.63% | 1.77% | 6.46% | 2.06% | 3.79% | 2.44% | 3.61% | 1.55% | 4.05% | 2.92% | 5.45% | 3.97%
5 | NS(=O)(=O)c1ccc(Nc2cc(-c3cccc(O)c3)n[nH]2)cc1 | 1.78% | 3% | 2.6% | 1.01% | 1.85% | -3.34% | 1.78% | 3.19% | 2.17% | 2.3% | 5.97% | 2.37% | 3.83% | 3.09% | 3.2% | 1.35% | 3.75% | 4.8% | 11.4% | 5.45%
6 | CS(=O)(=O)CCNCc1nc(-c2ccc3ncnc(Nc4ccc(OCc5cccc(C(F)(F)F)c5)cc4)c3c2)cs1 | 0.07% | 1.46% | 0.51% | -0.15% | -0.72% | 0.26% | 1.43% | 3.05% | 2.2% | 0.96% | 1.21% | -0.91% | -0.71% | 0.61% | 0.48% | 0.86% | 1.98% | 1.69% | 0.7% | 1.93%
7 | CCCN1CCCC(c2ccc(Nc3nc(Nc4cc(F)ccc4C(N)=O)c4cc[nH]c4n3)c(OC)c2)C1 (stereo not given) | 2.08% | 2.2% | 2.23% | 2.24% | 15.9% | -0.31% | 3.2% | 1.86% | 1.44% | 5.05% | 22% | 0.84% | 2.93% | 1.64% | 4.89% | 1.85% | 5.27% | 32.2% | 79.5% | 25.9%
